Experiments:
Assay in all cases: log2 ratio of Biotin-Ahx-Ub-VS probe labelling (fragment/DMSO); higher = less target engagement (more negative = stronger competition), active = hit call of the paper (q ≤ 0.05, log2 ratio ≤ -1)
Conditions in all cases: compound concentration: 200 uM; treatment time: 3 h
OTUD6B = molecular target: T1, OTUD6B (UniProt Q8N6M0)
T1 sequence (whole entry): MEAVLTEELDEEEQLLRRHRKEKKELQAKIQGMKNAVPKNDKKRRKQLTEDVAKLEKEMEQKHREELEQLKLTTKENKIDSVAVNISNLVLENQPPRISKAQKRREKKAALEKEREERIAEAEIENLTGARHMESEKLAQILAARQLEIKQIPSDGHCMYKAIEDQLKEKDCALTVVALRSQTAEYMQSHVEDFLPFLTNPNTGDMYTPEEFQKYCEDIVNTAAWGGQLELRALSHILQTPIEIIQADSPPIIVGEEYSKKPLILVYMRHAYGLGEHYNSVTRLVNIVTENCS
Summary of the method: (§1)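 HEK293T lysate (495 µg per sample, in Tris/CHAPS/IGEPAL buffer with protease inhibitors) was treated in triplicate with fragment at 200 µM or with DMSO for 3 h. It was then treated with Biotin-Ahx-Ub-VS (0.5 µM final) for 1 h. Labelled DUBs were NeutrAvidin-enriched, digested with LysC and trypsin, and run by diaPASEF LC-MS/MS. Spectronaut label-free quantities were global-median-normalised. Values are average log2 ratios fragment/DMSO by unpaired t-test, using proteins with ≥2 unique peptides.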

OTUD7B = molecular target: T2, OTUD7B (UniProt Q6GQQ9)
T2 sequence (whole entry): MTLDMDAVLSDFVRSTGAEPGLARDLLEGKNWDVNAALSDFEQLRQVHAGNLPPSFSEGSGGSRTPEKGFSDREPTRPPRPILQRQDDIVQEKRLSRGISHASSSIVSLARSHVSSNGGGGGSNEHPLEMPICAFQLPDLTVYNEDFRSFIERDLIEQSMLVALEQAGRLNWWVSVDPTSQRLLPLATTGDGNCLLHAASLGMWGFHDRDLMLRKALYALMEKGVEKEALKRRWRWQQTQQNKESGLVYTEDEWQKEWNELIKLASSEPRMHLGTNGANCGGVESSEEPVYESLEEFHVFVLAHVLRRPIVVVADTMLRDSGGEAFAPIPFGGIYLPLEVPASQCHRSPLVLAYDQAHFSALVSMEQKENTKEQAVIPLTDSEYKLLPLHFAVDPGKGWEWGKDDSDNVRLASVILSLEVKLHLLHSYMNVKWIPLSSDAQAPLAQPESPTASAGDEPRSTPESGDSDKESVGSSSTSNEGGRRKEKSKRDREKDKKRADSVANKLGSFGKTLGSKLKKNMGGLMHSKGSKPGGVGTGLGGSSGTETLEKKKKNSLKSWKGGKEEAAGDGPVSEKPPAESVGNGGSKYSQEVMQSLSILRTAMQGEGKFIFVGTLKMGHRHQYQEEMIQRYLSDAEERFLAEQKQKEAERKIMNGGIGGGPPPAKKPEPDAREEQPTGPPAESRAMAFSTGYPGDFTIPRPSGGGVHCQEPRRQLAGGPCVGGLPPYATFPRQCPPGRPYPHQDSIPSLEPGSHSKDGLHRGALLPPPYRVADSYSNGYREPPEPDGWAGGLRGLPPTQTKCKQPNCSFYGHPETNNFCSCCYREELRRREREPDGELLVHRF
Summary of the method: as §1

PRPF8 = PRPF8 (UniProt Q6P2Q9)
Summary of the method: as §1

PSMD7 = molecular target: T3, PSMD7 (UniProt P51665)
T3 sequence (whole entry): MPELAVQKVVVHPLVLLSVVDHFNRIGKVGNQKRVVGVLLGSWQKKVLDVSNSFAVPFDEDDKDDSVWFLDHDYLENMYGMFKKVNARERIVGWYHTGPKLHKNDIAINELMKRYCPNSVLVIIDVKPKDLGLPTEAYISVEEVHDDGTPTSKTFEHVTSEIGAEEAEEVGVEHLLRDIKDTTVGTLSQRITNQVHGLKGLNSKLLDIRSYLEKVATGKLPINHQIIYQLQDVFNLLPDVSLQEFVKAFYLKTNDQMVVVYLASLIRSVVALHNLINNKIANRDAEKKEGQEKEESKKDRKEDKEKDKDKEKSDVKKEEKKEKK
Summary of the method: as §1

UCHL1 = UCHL1 (UniProt P09936)
Chain of UCHL1 (P09936 whole entry, looked up): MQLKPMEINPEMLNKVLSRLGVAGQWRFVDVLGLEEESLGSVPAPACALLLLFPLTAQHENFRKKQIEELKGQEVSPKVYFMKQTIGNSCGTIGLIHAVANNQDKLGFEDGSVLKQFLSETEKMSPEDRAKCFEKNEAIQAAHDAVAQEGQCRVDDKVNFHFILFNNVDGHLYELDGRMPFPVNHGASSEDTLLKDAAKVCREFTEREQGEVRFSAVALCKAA
Summary of the method: as §1

UCHL3 = molecular target: T4, UCHL3 (UniProt P15374)
T4 sequence (whole entry): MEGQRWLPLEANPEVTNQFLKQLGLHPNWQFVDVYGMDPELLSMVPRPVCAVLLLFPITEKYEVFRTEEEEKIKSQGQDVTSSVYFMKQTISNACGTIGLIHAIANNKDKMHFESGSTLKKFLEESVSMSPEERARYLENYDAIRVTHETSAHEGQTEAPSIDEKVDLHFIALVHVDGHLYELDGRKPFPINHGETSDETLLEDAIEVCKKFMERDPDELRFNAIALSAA
Summary of the method: as §1

UCHL5 = molecular target: T5, UCHL5 (UniProt Q9Y5K5)
T5 sequence (whole entry): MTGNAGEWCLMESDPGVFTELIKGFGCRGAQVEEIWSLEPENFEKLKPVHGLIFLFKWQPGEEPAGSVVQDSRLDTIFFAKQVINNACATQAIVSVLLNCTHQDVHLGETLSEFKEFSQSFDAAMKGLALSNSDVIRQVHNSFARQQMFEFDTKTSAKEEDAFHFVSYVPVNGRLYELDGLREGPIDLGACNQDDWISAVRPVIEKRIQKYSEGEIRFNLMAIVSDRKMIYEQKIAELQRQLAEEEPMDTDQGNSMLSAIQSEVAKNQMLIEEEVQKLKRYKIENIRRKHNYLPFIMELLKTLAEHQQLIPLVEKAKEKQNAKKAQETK
Summary of the method: as §1

USP10 = USP10 (UniProt Q14694)
Chain of USP10 (Q14694 whole entry): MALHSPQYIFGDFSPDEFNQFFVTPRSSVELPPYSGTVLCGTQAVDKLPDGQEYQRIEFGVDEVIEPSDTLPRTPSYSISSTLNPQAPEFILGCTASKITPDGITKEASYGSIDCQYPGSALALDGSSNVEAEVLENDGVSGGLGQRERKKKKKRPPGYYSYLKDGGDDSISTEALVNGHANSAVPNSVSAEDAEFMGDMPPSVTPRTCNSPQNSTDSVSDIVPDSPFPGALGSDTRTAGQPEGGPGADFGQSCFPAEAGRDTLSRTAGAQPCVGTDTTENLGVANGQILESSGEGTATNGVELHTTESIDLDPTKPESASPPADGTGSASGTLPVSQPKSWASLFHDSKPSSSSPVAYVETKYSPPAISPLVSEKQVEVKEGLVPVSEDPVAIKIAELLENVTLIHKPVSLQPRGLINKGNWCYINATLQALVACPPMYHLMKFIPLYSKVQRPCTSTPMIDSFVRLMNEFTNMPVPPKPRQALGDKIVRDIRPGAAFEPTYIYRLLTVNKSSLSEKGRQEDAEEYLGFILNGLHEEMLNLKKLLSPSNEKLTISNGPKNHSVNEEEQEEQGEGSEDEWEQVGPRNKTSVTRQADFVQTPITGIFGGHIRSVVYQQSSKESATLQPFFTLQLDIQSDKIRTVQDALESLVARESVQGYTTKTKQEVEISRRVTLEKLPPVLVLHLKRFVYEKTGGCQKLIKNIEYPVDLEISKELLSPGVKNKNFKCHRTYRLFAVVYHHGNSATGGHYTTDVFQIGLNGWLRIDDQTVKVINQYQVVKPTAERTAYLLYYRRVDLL
Summary of the method: as §1

USP15 = molecular target: T6, USP15 (UniProt Q9Y4E8)
T6 sequence (whole entry): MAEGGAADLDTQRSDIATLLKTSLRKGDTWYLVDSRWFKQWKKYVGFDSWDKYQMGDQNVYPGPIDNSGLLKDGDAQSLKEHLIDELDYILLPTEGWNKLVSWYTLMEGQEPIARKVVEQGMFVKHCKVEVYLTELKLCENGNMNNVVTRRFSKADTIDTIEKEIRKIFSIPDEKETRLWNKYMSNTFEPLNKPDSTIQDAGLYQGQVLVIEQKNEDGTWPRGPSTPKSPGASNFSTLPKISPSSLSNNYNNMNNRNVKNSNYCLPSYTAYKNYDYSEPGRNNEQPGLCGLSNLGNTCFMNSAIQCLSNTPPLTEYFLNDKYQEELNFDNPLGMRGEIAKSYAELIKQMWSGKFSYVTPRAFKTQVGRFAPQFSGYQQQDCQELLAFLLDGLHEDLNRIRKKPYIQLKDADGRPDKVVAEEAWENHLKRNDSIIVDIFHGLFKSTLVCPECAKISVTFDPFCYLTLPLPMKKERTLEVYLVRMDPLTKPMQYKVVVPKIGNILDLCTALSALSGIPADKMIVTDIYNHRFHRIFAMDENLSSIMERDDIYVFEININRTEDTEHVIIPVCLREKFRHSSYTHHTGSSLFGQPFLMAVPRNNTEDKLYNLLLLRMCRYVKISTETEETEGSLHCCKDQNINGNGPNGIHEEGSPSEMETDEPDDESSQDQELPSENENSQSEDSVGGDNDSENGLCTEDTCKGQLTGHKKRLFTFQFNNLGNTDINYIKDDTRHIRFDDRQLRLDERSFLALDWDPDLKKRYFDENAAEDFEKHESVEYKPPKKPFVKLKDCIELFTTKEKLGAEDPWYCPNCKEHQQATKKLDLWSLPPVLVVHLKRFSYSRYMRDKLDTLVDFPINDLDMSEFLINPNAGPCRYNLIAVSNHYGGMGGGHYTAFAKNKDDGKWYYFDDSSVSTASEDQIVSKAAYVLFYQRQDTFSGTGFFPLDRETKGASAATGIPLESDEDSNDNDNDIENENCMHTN
Summary of the method: as §1

USP16 = USP16 (UniProt Q9Y5T5)
Chain of USP16 (Q9Y5T5 whole entry, looked up): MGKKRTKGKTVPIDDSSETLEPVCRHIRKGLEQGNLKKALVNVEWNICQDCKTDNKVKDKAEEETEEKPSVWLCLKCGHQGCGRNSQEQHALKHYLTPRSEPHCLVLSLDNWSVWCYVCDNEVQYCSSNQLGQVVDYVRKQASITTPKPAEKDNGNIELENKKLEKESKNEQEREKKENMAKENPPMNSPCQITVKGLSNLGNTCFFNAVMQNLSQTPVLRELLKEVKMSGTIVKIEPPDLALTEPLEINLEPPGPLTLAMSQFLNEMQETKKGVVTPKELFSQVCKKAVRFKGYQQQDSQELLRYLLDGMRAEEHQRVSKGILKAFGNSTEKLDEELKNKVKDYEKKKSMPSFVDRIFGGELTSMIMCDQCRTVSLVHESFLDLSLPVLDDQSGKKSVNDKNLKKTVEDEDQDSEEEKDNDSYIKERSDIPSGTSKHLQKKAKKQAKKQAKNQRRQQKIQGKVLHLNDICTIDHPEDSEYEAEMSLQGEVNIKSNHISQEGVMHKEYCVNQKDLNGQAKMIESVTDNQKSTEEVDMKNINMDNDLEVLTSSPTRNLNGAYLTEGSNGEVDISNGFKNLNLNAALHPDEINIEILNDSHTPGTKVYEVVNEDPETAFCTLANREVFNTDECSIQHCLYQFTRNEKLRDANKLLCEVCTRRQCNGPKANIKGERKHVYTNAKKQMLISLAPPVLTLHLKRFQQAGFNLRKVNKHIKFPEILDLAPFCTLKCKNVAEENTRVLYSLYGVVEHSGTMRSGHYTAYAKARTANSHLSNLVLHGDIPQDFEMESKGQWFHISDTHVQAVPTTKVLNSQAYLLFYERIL
Summary of the method: as §1

Measured: log2 ratio of Biotin-Ahx-Ub-VS probe labelling

Cl.O=C(CCl)N[C@H]1C[C@@H](n2cccn2)C1
inactive: OTUD6B -0.0562 | OTUD7B -0.797 | PRPF8 0.13 | PSMD7 0.118 | UCHL1 -1.11 | UCHL3 0.478 | UCHL5 -0.14 | USP10 0.0484 | USP15 -0.22 | USP16 0.0253

Reference: the supplement of paper PMC11732987, “Enantioselective OTUD7B fragment discovery through chemoproteomics screening and high-throughput optimisation” (Communications Chemistry, 2025)
